In experiment [1] the test system is H1975. In words: area under confluence curve of osimertinib + compound combination regimen (DTP regrowth); compare to osimertinib-only DTP control AUC of the same experiment (AUC (confluence x time, arbitrary)). Particulars: test compound dose 1000 nM, DMSO control AUC in same experiment: 20657. Summed up:
(§1)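 The area under the IncuCyte confluence–time curve, calculated in Prism and taken as the median of triplicates where available, is the value reported. It was measured in EGFR-mutant NSCLC lines that received the EGFR inhibitor either alone, followed by a test compound, or together with a fixed-dose test compound until the persister stage (10–21 days) and then drug-free medium. Medium was refreshed every 3–4 days until the inhibitor-only wells were confluent again.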

In experiment [2] the test system is HCC2279. Described as above. As to conditions: test compound dose 1000 nM, DMSO control AUC in same experiment: 40085. Summed up:
as §1

The test system of experiment [3] is HCC2935. The experiment is described as above. Particulars: test compound dose 1000 nM, DMSO control AUC in same experiment: 15413. Summed up: as §1
Experiment [4] concerns HCC4006. The experiment is described as above. Particulars: test compound dose 1000 nM, DMSO control AUC in same experiment: 10921. Summed up:
as §1

Experiment [5] relates to HCC827. Described as above. Particulars: test compound dose 1000 nM, DMSO control AUC in same experiment: 48895. Summed up: as §1
The test system of experiment [6] is II-18. The experiment is described as above. As to conditions: test compound dose 1000 nM, DMSO control AUC in same experiment: 7080. Summed up:
as §1

The test system of experiment [7] is H1975. In words: area under confluence curve of compound monotherapy; compare to DMSO control AUC of the same experiment (AUC (confluence x time, arbitrary)). Summed up: (§2)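 Test compound alone was added at one dose (1 uM, or the highest with <50% parental inhibition) to adenocarcinoma lines seeded the previous day at 20,000–30,000 cells/well in 48-well plates with RPMI 1640 and 10% FBS at 37 °C and 5% CO2. The drug was refreshed with PBS washes every 3–4 days, and cultures were left drug-free from the DTP stage (10–21 days) while IncuCyte tracked confluence until wells given only an EGFR inhibitor regrew. Area under the confluence curve was obtained in Prism, as a median of triplicates where run, and compared against vehicle from the same experiment.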

Experiment [8] has as its system HCC2279. The description is as above. Summed up:
as §2

The test system of experiment [9] is HCC2935. Described as above. Summed up: as §2
For experiment [10], the system named is HCC4006. The description is as above. Summed up:
as §2

In experiment [11] the test system is HCC827. Described as above. Summed up:
as §2

Experiment [12] relates to II-18. The description is as above. Summed up: as §2

The structures appear in SMILES notation.

For the compound `Cc1cc(N2C[C@@H](C)N[C@@H](C)C2)ncc1-c1ccc(-c2nc3c(ccn3C)c(=O)[nH]2)cc1` + C=CC(=O)Nc1cc(Nc2nccc(-c3cn(C)c4ccccc34)n2)c(OC)cc1N(C)CCN(C)C [osimertinib], the “area under confluence curve” value in the experiment with H1975 [1] (dosing schedule: sequential, osimertinib-only DTP control AUC in same experiment: 15943) turned out to be 12600; in the experiment with H1975 [1] (dosing schedule: upfront, osimertinib-only DTP control AUC in same experiment: 27804), 11600; in the experiment on HCC2279 [2] (dosing schedule: sequential, osimertinib-only DTP control AUC in same experiment: 15997), 7150; in the experiment on HCC2279 [2] (dosing schedule: upfront, osimertinib-only DTP control AUC in same experiment: 28057), 4140; in the experiment on HCC2935 [3] (dosing schedule: sequential, osimertinib-only DTP control AUC in same experiment: 7139) it was 3770; in the experiment with HCC2935 [3] (dosing schedule: upfront, osimertinib-only DTP control AUC in same experiment: 19044), 6190. For the same compound, the “area under confluence curve” value turned out to be 6450 in the experiment on HCC4006 [4] (dosing schedule: sequential, osimertinib-only DTP control AUC in same experiment: 14882); 7770 in the experiment on HCC4006 [4] (dosing schedule: upfront, osimertinib-only DTP control AUC in same experiment: 18913); 2580 in the experiment on HCC827 [5] (dosing schedule: sequential, osimertinib-only DTP control AUC in same experiment: 18675); 7720 in the experiment on HCC827 [5] (dosing schedule: upfront, osimertinib-only DTP control AUC in same experiment: 25542); 1300 in the experiment with II-18 [6] (dosing schedule: sequential, osimertinib-only DTP control AUC in same experiment: 21122); 1140 with II-18 [6] (dosing schedule: upfront, osimertinib-only DTP control AUC in same experiment: 22894).
With `NC1(C(=O)N[C@@H](CCO)c2ccc(Cl)cc2)CCN(c2nc[nH]c3nccc2-3)CC1` [Capivasertib], the “area under confluence curve” value in the experiment on H1975 [7] (300 nM, DMSO control AUC in same experiment: 26010) stood at 22500; in the experiment on HCC2279 [8] (300 nM, DMSO control AUC in same experiment: 29252) it was 28500; in the experiment with HCC2935 [9] (300 nM, DMSO control AUC in same experiment: 11459), 6510; in the experiment with HCC4006 [10] (300 nM, DMSO control AUC in same experiment: 16794), 16700; in the experiment on HCC827 [11] (300 nM, DMSO control AUC in same experiment: 27404), 28500; in the experiment on II-18 [12] (300 nM, DMSO control AUC in same experiment: 13556), 11600.
Turning to `CN(C)CCCOc1ccc(-c2ccc3ncc4c(c3c2)n(C2CCOCC2)c(=O)n4C)cn1`, the “area under confluence curve” value in the experiment with H1975 [7] (300 nM, DMSO control AUC in same experiment: 26223) came to 22300; in the experiment on HCC2279 [8] (300 nM, DMSO control AUC in same experiment: 14404), 14100; in the experiment with HCC2935 [9] (300 nM, DMSO control AUC in same experiment: 19215) it was 21000; with HCC4006 [10] (300 nM, DMSO control AUC in same experiment: 18415) it was 20100; in the experiment on HCC827 [11] (300 nM, DMSO control AUC in same experiment: 21320) it was 20700; with II-18 [12] (300 nM, DMSO control AUC in same experiment: 11834), 12300.
As to `C[C@@]1(C(=O)Nc2ccc(F)nc2)CCCN1c1nc(Nc2cc(C3CC3)n[nH]2)c2cccn2n1`, the “area under confluence curve” value was 17600 in the experiment on H1975 [7] (100 nM, DMSO control AUC in same experiment: 16540); 15900 in the experiment on HCC2279 [8] (100 nM, DMSO control AUC in same experiment: 14404); 20700 with HCC2935 [9] (100 nM, DMSO control AUC in same experiment: 19215); 20100 in the experiment on HCC4006 [10] (100 nM, DMSO control AUC in same experiment: 18415); 21300 with HCC827 [11] (100 nM, DMSO control AUC in same experiment: 21320); 9980 in the experiment with II-18 [12] (100 nM, DMSO control AUC in same experiment: 11834).
Turning to `Cc1nc(Nc2ncc(C(=O)Nc3c(C)cccc3Cl)s2)cc(N2CCN(CCO)CC2)n1` [Dasatinib], the “area under confluence curve” value in the experiment with H1975 [7] (100 nM, DMSO control AUC in same experiment: 14522) is 4980; in the experiment on HCC2279 [8] (100 nM, DMSO control AUC in same experiment: 29252), 28300; in the experiment on HCC2935 [9] (100 nM, DMSO control AUC in same experiment: 13875), 10400; with HCC4006 [10] (100 nM, DMSO control AUC in same experiment: 16638), 11900; in the experiment with HCC827 [11] (100 nM, DMSO control AUC in same experiment: 30859), 25600; in the experiment with II-18 [12] (30 nM, DMSO control AUC in same experiment: 11408) it was 10100.
Consider `Cc1cc(N2C[C@@H](C)N[C@@H](C)C2)ncc1-c1ccc(-c2nc3c(ccn3C)c(=O)[nH]2)cc1`, for which the “area under confluence curve” value amounted to 19600 with H1975 [7] (1000 nM, DMSO control AUC in same experiment: 20657); 40800 with HCC2279 [8] (1000 nM, DMSO control AUC in same experiment: 40085); 14600 in the experiment on HCC2935 [9] (1000 nM, DMSO control AUC in same experiment: 15413); 10500 with HCC4006 [10] (1000 nM, DMSO control AUC in same experiment: 10921); 48800 in the experiment with HCC827 [11] (1000 nM, DMSO control AUC in same experiment: 48895); 6490 in the experiment with II-18 [12] (1000 nM, DMSO control AUC in same experiment: 7080).

The record behind these values is the supplement of paper PMC9794691.
